PubChem BioAssay (Tox21)
Inconclusive results are not listed. Activity calls are given as the source filed them. Unless noted, the call rests on the fitted dose curve; in most records, active means well fitted curve in the direction sought with a large enough effect in the repeat runs; inconclusive means weak or mixed curves; inactive means no such curve, though single readings can be large; an effect the other way counts as inactive or inconclusive.

What was measured:
[1] = qHTS assay to identify small molecule antagonists of the estrogen related receptor (ERR) signaling pathway from Tox21 library - cell viability counter screen (AID 1224834); further: nearly all actives have a fitted effect of over 30% in size
Method in brief: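 ERR cells, 2,000/well; 6 h settle at 37 C/5% CO2; pin-tool compound transfer in DMSO; 17.5 h at 37 C; CellTiter-Fluor, 30 min; fluorescence intensity.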

[2] = biological target: Luciferin 4-monooxygenase (Photinus pyralis) (UniProt P08659); test: qHTS assay to identify small molecule inhibitors of firefly luciferase (AID 1224835); further: series mostly up to about 120 µM; nearly all actives have a fitted effect of over 25% in size
Chain of Luciferin 4-monooxygenase (Photinus pyralis) (P08659 whole entry, looked up): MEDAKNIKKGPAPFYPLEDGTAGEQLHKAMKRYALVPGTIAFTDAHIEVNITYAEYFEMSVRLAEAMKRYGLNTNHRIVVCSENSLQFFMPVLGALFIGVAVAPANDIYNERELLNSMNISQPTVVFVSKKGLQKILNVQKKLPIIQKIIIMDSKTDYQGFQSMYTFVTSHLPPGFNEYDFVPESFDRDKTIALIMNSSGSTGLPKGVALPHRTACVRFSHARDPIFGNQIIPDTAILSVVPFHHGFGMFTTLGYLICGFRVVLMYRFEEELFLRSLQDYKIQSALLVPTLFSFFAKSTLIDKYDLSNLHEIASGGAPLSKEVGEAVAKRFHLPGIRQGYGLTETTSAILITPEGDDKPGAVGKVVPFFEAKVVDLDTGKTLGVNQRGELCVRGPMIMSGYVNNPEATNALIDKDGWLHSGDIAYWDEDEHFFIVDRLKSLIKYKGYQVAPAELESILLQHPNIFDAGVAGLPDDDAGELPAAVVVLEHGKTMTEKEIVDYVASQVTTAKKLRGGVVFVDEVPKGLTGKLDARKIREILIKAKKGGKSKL
Method in brief: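 Quantitative HTS format; KM concentrations of both substrates. Purified P. pyralis FLuc activity quantified from luminescence images.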

[3] = qHTS assay to identify small molecule agonists of the constitutive androstane receptor (CAR) signaling pathway - cell viability counter screen (AID 1224836); further: series mostly up to about 92 µM; nearly all actives have a fitted effect of over 45% in size
Method in brief: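 Fluorescence from CellTiter-Fluor indicates live cells after 23 h exposure. The human hepatoma line expresses hCAR and a CYP2B6-2.2kb reporter. Incubation medium contains 0.75 uM PK11195 (final).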

[4] = qHTS assay to identify small molecule antagonists of the constitutive androstane receptor (CAR) signaling pathway - cell viability counter screen (AID 1224837); further: series mostly up to about 92 µM; nearly all actives have a fitted effect of over 45% in size
Method in brief: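 Viability was measured with CellTiter-Fluor in a HepG2 line carrying stably transfected hCAR and a CYP2B6-2.2kb construct. Cells were exposed for 23 hr at 37 C to 15 compound concentrations with 50 nM CITCO as agonist.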

[5] = qHTS assay to identify small molecule antagonists of the estrogen related receptor signaling pathway with the pleiotropic PPARgamma coactivator (PGC) from Tox21 10K library - cell viability counter screen (AID 1224840; active means well fitted cell-killing curve with a large enough effect in the repeat runs, not every such curve was filed as active; further: nearly all actives have a fitted effect of over 40% in size)
Method in brief: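 Multiplexed viability counter screen in the PGC/ERR cell line: cells treated with DMSO-dissolved compounds for 17.5 hours at 37 C, then viability measured as CellTiter-Fluor fluorescence.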

[6] = biological target: Thyrotropin receptor (Homo sapiens) (UniProt P16473); test: qHTS assay to identify small molecule agonists of the thyroid stimulating hormone receptor (TSHR) signaling pathway (AID 1224843; calls by dose curve; further: nearly all actives have a fitted effect of over 45% in size)
Chain of Thyrotropin receptor (Homo sapiens) (P16473 whole entry, looked up): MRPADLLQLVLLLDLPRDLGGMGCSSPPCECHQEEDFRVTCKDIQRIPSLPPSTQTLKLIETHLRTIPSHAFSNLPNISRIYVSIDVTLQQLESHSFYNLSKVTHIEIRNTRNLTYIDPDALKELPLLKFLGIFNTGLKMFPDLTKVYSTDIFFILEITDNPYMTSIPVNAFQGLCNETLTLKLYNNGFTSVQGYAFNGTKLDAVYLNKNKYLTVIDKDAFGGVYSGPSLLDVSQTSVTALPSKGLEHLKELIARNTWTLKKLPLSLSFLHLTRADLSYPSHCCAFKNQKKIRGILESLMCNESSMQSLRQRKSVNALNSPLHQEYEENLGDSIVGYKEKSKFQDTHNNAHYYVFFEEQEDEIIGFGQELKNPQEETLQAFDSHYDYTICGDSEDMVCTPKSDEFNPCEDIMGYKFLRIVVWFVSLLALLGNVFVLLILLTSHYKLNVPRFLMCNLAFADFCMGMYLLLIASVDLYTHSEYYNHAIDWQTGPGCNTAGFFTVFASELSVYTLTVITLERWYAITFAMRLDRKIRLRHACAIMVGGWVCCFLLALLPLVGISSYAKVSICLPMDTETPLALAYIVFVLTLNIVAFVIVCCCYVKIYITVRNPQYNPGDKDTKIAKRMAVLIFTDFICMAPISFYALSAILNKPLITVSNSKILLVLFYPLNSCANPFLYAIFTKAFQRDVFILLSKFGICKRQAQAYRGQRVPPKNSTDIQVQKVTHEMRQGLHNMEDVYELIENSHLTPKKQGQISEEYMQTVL
Method in brief: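 Using 15 concentrations per compound in triplicate, cAMP production was monitored in TSHR-HEK293 cells after 30 min compound incubation at RT; HTRF reagents followed, with fluorescence intensity recorded after 1 h.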

[7] = qHTS assay to identify small molecule antagonists of the estrogen related receptor signaling pathway with the pleiotropic PPARgamma coactivator (PGC) from Tox21 10K library (AID 1224841; call rule not given here; further: series mostly up to about 92 µM; actives are mostly falling curves and most rising ones were filed inactive; nearly all actives have a fitted effect of over 50% in size)
Method in brief: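 Steps: plate 2,000 PGC/ERR cells per well; incubate 6 h at 37 C with 5% CO2; transfer compounds from DMSO stocks by pin tool; incubate 18 h at 37 C; add One-Glo; measure luminescence 30 min later.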

[8] = qHTS assay to identify small molecule agonists of the estrogen related receptor signaling pathway with the pleiotropic PPARgamma coactivator (PGC) from Tox21 10K library (AID 1224842); further: nearly all actives have a fitted effect of over 15% in size; further: potency means the concentration at half of the fitted maximal effect
Method in brief: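 PGC/ERR reporter cells (NTP line) were seeded 2,000 per well, rested 6 h at 37 C/5% CO2, then pin-dosed with compounds in DMSO for 18 h at 37 C; luciferase read by One-Glo luminescence after 30 min at room temperature.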

[9] = biological target: Nuclear receptor subfamily 1 group I member 3 (Homo sapiens) (UniProt Q14994); test: qHTS assay to identify small molecule agonists of the constitutive androstane receptor (CAR) signaling pathway (AID 1224839);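 further: HepG2 cells stably carrying human CAR and a CYP2B6 luciferase reporter; series mostly up to about 92 µM; nearly all actives have a fitted effect of over 15% in size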
Chain of Nuclear receptor subfamily 1 group I member 3 (Homo sapiens) (Q14994 whole entry, looked up): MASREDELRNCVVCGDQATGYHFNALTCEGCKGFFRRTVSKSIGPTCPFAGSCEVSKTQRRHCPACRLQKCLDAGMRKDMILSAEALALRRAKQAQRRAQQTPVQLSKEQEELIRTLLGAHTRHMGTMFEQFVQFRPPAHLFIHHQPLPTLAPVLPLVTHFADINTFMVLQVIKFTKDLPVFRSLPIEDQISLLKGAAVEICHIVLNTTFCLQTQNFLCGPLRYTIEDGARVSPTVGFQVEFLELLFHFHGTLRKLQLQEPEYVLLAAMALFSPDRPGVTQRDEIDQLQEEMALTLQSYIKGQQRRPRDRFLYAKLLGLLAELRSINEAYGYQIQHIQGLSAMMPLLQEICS
Method in brief: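 Stable hCAR/CYP2B6-2.2kb HepG2 line in DMEM with 10% FBS; compounds (15 concentrations) and 0.75 uM PK11195 final, 24 h at 37 C/5% CO2, then ONE-Glo luminescence after 30 min.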
On the % scale 0 is the no-effect control and ±100 the full control effect.

CN1CCN(c2c(F)cc3c(=O)c(C(=O)O)cn(CCF)c3c2F)CC1
inactive: Potency [1] | Potency [2] | Potency [3] | Potency [4] | Potency [5] | Potency [6]

COc1cc(C)ccc1C(C)C
inactive: Potency [1] | Potency [2] | Potency [3] | Potency [4] | Potency [5] | Potency [7] | Potency [8] | Potency [6]

CCCCC(=O)O[C@]1(C(=O)CO)[C@H](C)C[C@H]2[C@@H]3CCC4=CC(=O)C=C[C@]4(C)[C@@]3(F)[C@@H](O)C[C@@]21C
inactive: Potency [1] | Potency [2] | Potency [3] | Potency [4] | Potency [5] | Potency [7] | Potency [8]

CN(CCCN1c2ccccc2CCc2ccccc21)CC(=O)c1ccc(Cl)cc1
inactive: Potency [1] | Potency [2] | Potency [3] | Potency [4] | Potency [5] | Potency [6]

O=C(O)[C@@H](O)[C@H](O)[C@H](O)[C@@H](O)C(=O)O
inactive: Potency [1] | Potency [2] | Potency [3] | Potency [4] | Potency [5] | Potency [7] | Potency [8] | Potency [6]

CCCNC(C)(C)COC(=O)c1ccccc1
inactive: Potency [1] | Potency [2] | Potency [3] | Potency [4] | Potency [5] | Potency [7] | Potency [8] | Potency [6]

C[C@]12CCC(=O)C=C1CC[C@@H]1[C@@H]2CC[C@@]2(C)[C@H]1CC[C@]2(O)C(=O)CO
inactive: Potency [1] | Potency [2] | Potency [3] | Potency [4] | Potency [5] | Potency [7] | Potency [8] | Potency [6]

COc1ccc(S(=O)(=O)Nc2nnc(CC(C)C)s2)cc1
inactive: Potency [1] | Potency [2] | Potency [3] | Potency [4] | Potency [5]

COC(=O)c1ccc2cc(C(=O)OC)ccc2c1
active: Potency [8] 4.44 µM
inactive: viability change, negative = cytotoxic [1] -1.01% [at 19 µM] | activity change, negative = inhibition [2] -7.06% [at 23.6 µM] | viability change, negative = cytotoxic [3] 6.04% [at 19 µM] | activity change, negative = cytotoxicity [4] -9.38% [at 19 µM] | viability change, negative = cytotoxic [5] 1.78% [at 19 µM] | activity, negative = inhibition [7] 221% [at 19 µM]

OCCN(CCO)c1ccccc1
inactive: Potency [1] | Potency [2] | Potency [3] | Potency [4] | Potency [5]

COC(=O)c1ccc(OC)cc1
inactive: Potency [1] | Potency [2] | Potency [3] | Potency [4] | Potency [5] | Potency [7] | Potency [8] | Potency [6]

CC(=O)OC1C2(C)CCC(C2)C1(C)C (stereo unspecified)
inactive: Potency [1] | Potency [2] | Potency [3] | Potency [4] | Potency [5] | Potency [7] | Potency [8] | Potency [6]

O=C1CCCCC1C1CCCCC1 (stereo unspecified)
inactive: Potency [1] | Potency [2] | Potency [3] | Potency [4] | Potency [5] | Potency [6]

N#Cc1ccc(C(c2ccc(C#N)cc2)n2cncn2)cc1
inactive: Potency [1] | Potency [2] | Potency [3] | Potency [4] | Potency [5]

CC/C=C\CCOC(=O)C(C)C
inactive: Potency [1] | Potency [2] | Potency [3] | Potency [4] | Potency [5] | Potency [6]

CCN(CC)CCNC(=O)COc1ccc(Cl)cc1
inactive: Potency [1] | Potency [2] | Potency [3] | Potency [4] | Potency [9] | Potency [5] | Potency [6]

COC(=O)C(C)O (stereo unspecified)
inactive: Potency [1] | Potency [2] | Potency [3] | Potency [4] | Potency [5] | Potency [6]

Cc1ccc(C(C)C)cc1O
inactive: Potency [1] | Potency [2] | Potency [3] | Potency [4] | Potency [5]

CS(=O)(=O)c1ccc([C@@H](O)[C@@H](CF)NC(=O)C(Cl)Cl)cc1
inactive: Potency [1] | Potency [2] | Potency [3] | Potency [4] | Potency [9] | Potency [5] | Potency [6]

C=CC1CO1 (stereo unspecified)
inactive: Potency [1] | Potency [2] | Potency [3] | Potency [4] | Potency [5] | Potency [6]

CCC(=O)Nc1ccc(O)cc1
inactive: Potency [1] | Potency [2] | Potency [3] | Potency [4] | Potency [5] | Potency [6]

CC1CN(c2ccccc2)NC1=O (stereo unspecified)
inactive: Potency [1] | Potency [2] | Potency [3] | Potency [4] | Potency [5] | Potency [6]

O=C1CCCCCCCCCCC(=O)OCCO1
inactive: Potency [1] | Potency [2] | Potency [3] | Potency [4] | Potency [9] | Potency [5] | Potency [6]

C=CCCC=C
inactive: Potency [1] | Potency [2] | Potency [3] | Potency [4] | Potency [5] | Potency [7]

FC(F)(F)c1ccccc1
inactive: Potency [1] | Potency [2] | Potency [3] | Potency [4] | Potency [5] | Potency [7] | Potency [8] | Potency [6]

CC(C)O
inactive: Potency [1] | Potency [2] | Potency [3] | Potency [4] | Potency [9] | Potency [5] | Potency [6]

O=CCCc1ccccc1
inactive: Potency [1] | Potency [2] | Potency [3] | Potency [4] | Potency [5]

O=C1C=CC(=O)O1
inactive: Potency [1] | Potency [2] | Potency [3] | Potency [4] | Potency [5] | Potency [7] | Potency [8]

Oc1ccccc1F
inactive: Potency [1] | Potency [2] | Potency [3] | Potency [4] | Potency [5] | Potency [6]

CCNCCO
inactive: Potency [1] | Potency [2] | Potency [3] | Potency [4] | Potency [5]

CCC1(C)NC(=O)NC1=O (stereo unspecified)
inactive: Potency [1] | Potency [2] | Potency [3] | Potency [4] | Potency [5]

CC(CNC1CCCCC1)OC(=O)c1ccccc1 (stereo unspecified)
inactive: Potency [1] | Potency [2] | Potency [3] | Potency [4] | Potency [5] | Potency [7] | Potency [8] | Potency [6]

C[C@@H]1CN(c2c(F)c(F)c3c(=O)c(C(=O)O)cn(C4CC4)c3c2F)C[C@H](C)N1
inactive: viability change, negative = cytotoxic [1] 2.27% [at 19 µM] | activity change, negative = inhibition [2] 4.05% [at 23.6 µM] | viability change, negative = cytotoxic [3] 4.91% [at 19 µM] | activity change, negative = cytotoxicity [4] 2.19% [at 19 µM] | viability change, negative = cytotoxic [5] 2.41% [at 19 µM] | activity, negative = inhibition [7] 20.9% [at 19 µM] | activation [8] 6.21% [at 19 µM] | activation [6] -4.01% [at 19 µM]
